Data on 40 compounds can be found in PubChem BioAssay (Tox21).

The structures appear in SMILES notation. Inconclusive results are not listed. Where a call stands in place of a potency, no number is given. Values without a mark were called inactive. Active and inactive are the calls of the source. The call rests on the fitted dose curve; in most records, active means well fitted cell-killing curve with a large enough effect in the repeat runs; inconclusive means weak or mixed curves, or effect the other way; inactive means no such curve, though single readings can be large or run the other way.

This experiment can be described thus: qHTS assay to identify small molecule antagonists of the thyroid receptor (TR) signaling pathway - cell viability counter screen (AID 743064). Further: nearly all actives have a fitted effect of over 50% in size. To be noted: GH3.TRE-Luc viability, CellTiter-Fluor, 24 h; series mostly up to 70.3 µM. An excerpt: National Center for Advancing Translational Sciences [NCATS]
NIH Chemical Genomics Center [NCGC]
U.S. Environmental Protection Agency [EPA]
National Institutes of Environmental Health Sciences [NIEHS]
National Toxicology Program [NTP]
U.S. Food and Drug Administration [FDA]
Thyroid receptor (TR), a nuclear hormone receptor, plays an important role in development, proliferation, differentiation, metabolism, brain function, and cardiovascular system. […] To profile the Tox21 10K compound library in TR signaling, a cell-based GH3-TRE-Luc assay (GH3.TRE-Luc cell line, developed by the laboratory of Dr. Albertinka J. Murk, Wageningen University) was used to measure the inhibition of TR. GH3 (rat pituitary tumor) cells stably expressing a TR activity sensor consisting of two TR response elements and a luciferase reporter gene. The cytotoxicity of the Tox21 compound library against the GH3.TRE-Luc cell line was tested in parallel by measuring the cell viability using CellTiter-Fluor assay (Promega, Madison, WI) in the same wells.
Tox21 Assay Protocol Summary:
GH3.TRE-Luc cells were dispensed at 1500 cells/4 uL/well into 1536-well white solid bottom plates using a Multidrop Combi dispenser (Thermo Fisher Scientific Inc., Waltham, MA). After the assay plates were incubated at 37 C for 4 hours, 23 nL of library compound or DMSO controls was transferred to the assay plates by a pintool station (Kalypsys, San Diego, CA), followed by addition of 1 ul of T3 (1 nM, final concentration in the wells) to stimulate TR transactivation. The assay plates were incubated at 37 C for 23.5 h, and then 1 uL of CellTiter-Fluor reagent (Promega, Madision, WI) of measuring cytotoxicity was added to each well using a Bioraptr Flying Reagent Dispenser (FRD) workstation (Beckman Coulter, Indianapolis, IN, USA). The plates were incubated at 37C and 5% CO2 for additional 30 min, and fluorescence intensity was measured by a ViewLux plate reader (PerkinElmer, Shelton, CT).
Consider `O=c1cc(-c2ccccc2)oc2ccccc12`, for which the Potency entry is “inactive”.

Consider `CCCCCCCCCCCCCC=O`, for which the activity change, negative = cytotoxic is -8.15% [at 8.44 µM].

For the compound `CC(=O)Nc1c(I)cc(I)c(C(=O)O)c1I`, the Potency entry is “inactive”.

For `CCOC(=O)c1cccc(N)c1`, the Potency result was “inactive”.

Take `N=c1nc(N2CCCCC2)cc(N)n1O`: the Potency entry was “inactive”.

In the case of `FC(F)OC(Cl)C(F)(F)F` (stereo not given), the Potency result was “inactive”.

Consider `NS(=O)(=O)c1cc(C(=O)O)cc(N2CCCC2)c1Oc1ccccc1`, for which the Potency entry was “inactive”.

With `CC(C)(C)NCCNC(C)(C)C`, the Potency entry is “inactive”.

For the compound `CC(=O)OC/C=C(\C)CC/C=C(\C)CCC=C(C)C`, the Potency entry is “inactive”.

`CCCC(=O)O[C@]1(C(=O)CO)CC[C@H]2[C@@H]3CCC4=CC(=O)CC[C@]4(C)[C@H]3[C@@H](O)C[C@@]21C`: the Potency result is “inactive”.

For the compound `COC(=O)c1c(Cl)c(Cl)c(C(=O)OC)c(Cl)c1Cl`, the Potency entry was “inactive”.

For `NS(=O)(=O)c1cc2c(cc1Cl)NC(C1CC3C=CC1C3)NS2(=O)=O` (stereo not given), the Potency result is “inactive”.

`Cc1ccc(=O)n(-c2ccccc2)c1`: the Potency result is “inactive”.

Take `CC(C)=CCCC(C)CC(=O)O` (stereo not given): the Potency result was “inactive”.

Regarding `CCOC(=O)Nc1ccc(NCc2ccc(F)cc2)nc1N`, the Potency result was “inactive”.

For the compound `CCn1ccnc1CC1COc2ccccc2O1` (stereo not given), the Potency entry is “inactive”.

Turning to `C=CCCCCCCCCC=O`, the Potency result was “inactive”.

As to `C[N+](C)(C)CCCCCC[N+](C)(C)C`, the Potency entry is “inactive”.

With `NC(=O)Nc1ccccc1`, the Potency result is “inactive”.

For `COc1cc(C(=O)N2CCCCCCC2)cc(OC)c1OC`, the Potency result was “inactive”.

In the case of `CC1(C)CO[C@@H](CC(=O)O)CN1`, the Potency result is “inactive”.

For `CN(C)CCCNCCCN(C)C`, the Potency result was “inactive”.

Take `O=C(CCCN1CCN(c2ccccn2)CC1)c1ccc(F)cc1`: the Potency result is “inactive”.

Turning to `CC/C=C\CC/C=C/C(OCC)OCC`, the Potency result is “inactive”.

`CC(C)c1cc2c(cc1S(=O)(=O)O)[C@@]1(C)CCC[C@@](C)(C(=O)O)[C@@H]1CC2`: the Potency entry is “inactive”.

`OCCCC1CCCCC1`: the Potency result is “inactive”.

Consider `CC(=O)Nc1ccc(S(N)(=O)=O)cc1`, for which the Potency entry was “inactive”.

`c1ccc([C@H]2CN3CCSC3=N2)cc1`: the Potency result is “inactive”.

For `O=C(O)c1ccccc1OP(=O)(O)O`, the Potency entry was “inactive”.

In the case of `CCCCCOC(=O)CCCCC`, the Potency entry is “inactive”.

As to `CCC(C)C1CCCCC1=O` (stereo not given), the Potency entry was “inactive”.

Take `OC1CCCCC1c1ccccc1` (stereo not given): the Potency entry is “inactive”.

In the case of `CC(C)OC(=O)c1ccccc1`, the Potency entry was “inactive”.

Regarding `C[C@@H]1CCN(C(=O)[C@H](CCCN=C(N)N)NS(=O)(=O)c2cccc3c2NC[C@H](C)C3)[C@@H](C(=O)O)C1`, the Potency entry was “inactive”.

As to `CCO/C([O-])=N/c1c[n+](N2CCOCC2)no1`, the Potency result is “inactive”.

With `O=C(O)Cc1ccc(CCNS(=O)(=O)c2ccc(Cl)cc2)cc1`, the Potency entry is “inactive”.

In the case of `NS(=O)(=O)c1ccc(C(=O)O)cc1`, the Potency entry is “inactive”.

Consider `CC/C=C\CCOC(C)=O`, for which the Potency result was “inactive”.

Take `CC(=O)CC(C)(C)C1CCCCC1`: the Potency result was “inactive”.

On to `CCOC(=O)[C@H](CCc1ccccc1)N[C@@H](C)C(=O)N1[C@H](C(=O)O)C[C@@H]2CCC[C@@H]21`, for which the Potency entry was “inactive”.
